# Assay results from ChEMBL document CHEMBL1961873, “Compounds: GSK PKIS; Assays: Nanosyn kinase panel” (2012).
# What was measured:
# [1] = target: CDK3/Cyclin E (Homo sapiens) (UniProt P24864+Q00526); settings: at 1 µM;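 also: each figure is a mean percent inhibition of the CDK3/cyclin E complex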
# [2] = target: Cyclin-dependent kinase 4 (Homo sapiens) (UniProt P11802); settings: at 0.1 µM
# [3] = target: Cyclin-dependent kinase 4 (Homo sapiens) (UniProt P11802); settings: at 1 µM
# [4] = target: Cyclin-dependent kinase 5 (Homo sapiens) (UniProt Q00535); settings: at 0.1 µM
# [5] = target: Cyclin-dependent kinase 5 (Homo sapiens) (UniProt Q00535); settings: at 1 µM
# [6] = target: Cyclin-dependent kinase 6 (Homo sapiens) (UniProt Q00534); settings: at 0.1 µM
# [7] = target: Cyclin-dependent kinase 6 (Homo sapiens) (UniProt Q00534); settings: at 1 µM
# [8] = target: Dual specificity protein kinase CLK2 (Homo sapiens) (UniProt P49760); settings: at 0.1 µM
# [9] = target: Dual specificity protein kinase CLK2 (Homo sapiens) (UniProt P49760); settings: at 1 µM
# [10] = target: Dual specificity protein kinase CLK3 (Homo sapiens) (UniProt P49761); settings: at 0.1 µM
# [11] = target: Dual specificity protein kinase CLK3 (Homo sapiens) (UniProt P49761); settings: at 1 µM
# [12] = target: Dual specificity tyrosine-phosphorylation-regulated kinase 1A (Homo sapiens) (UniProt Q13627); settings: at 0.1 µM
# [13] = target: Dual specificity tyrosine-phosphorylation-regulated kinase 1A (Homo sapiens) (UniProt Q13627); settings: at 1 µM
# [14] = target: Dual specificity tyrosine-phosphorylation-regulated kinase 1B (Homo sapiens) (UniProt Q9Y463); settings: at 0.1 µM
# [15] = target: Dual specificity tyrosine-phosphorylation-regulated kinase 1B (Homo sapiens) (UniProt Q9Y463); settings: at 1 µM
# [16] = target: T1, Dual specificity tyrosine-phosphorylation-regulated kinase 2 (Homo sapiens) (UniProt Q92630); settings: at 0.1 µM
# T1 sequence (whole entry): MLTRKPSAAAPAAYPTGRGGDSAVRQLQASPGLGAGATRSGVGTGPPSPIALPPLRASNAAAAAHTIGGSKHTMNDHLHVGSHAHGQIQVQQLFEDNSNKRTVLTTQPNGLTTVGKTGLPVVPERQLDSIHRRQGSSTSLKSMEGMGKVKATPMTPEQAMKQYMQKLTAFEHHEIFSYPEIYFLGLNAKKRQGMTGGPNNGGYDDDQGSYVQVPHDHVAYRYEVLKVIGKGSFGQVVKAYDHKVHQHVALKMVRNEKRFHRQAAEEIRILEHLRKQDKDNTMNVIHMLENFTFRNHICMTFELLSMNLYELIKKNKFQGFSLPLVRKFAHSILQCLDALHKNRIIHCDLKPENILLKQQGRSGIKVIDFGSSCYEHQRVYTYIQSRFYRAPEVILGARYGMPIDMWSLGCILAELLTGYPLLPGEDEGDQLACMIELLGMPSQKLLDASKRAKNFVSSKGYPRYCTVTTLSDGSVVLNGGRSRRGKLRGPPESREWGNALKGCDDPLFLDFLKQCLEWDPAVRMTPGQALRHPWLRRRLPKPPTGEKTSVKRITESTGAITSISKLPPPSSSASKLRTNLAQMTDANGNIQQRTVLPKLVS
# [17] = target: T1, Dual specificity tyrosine-phosphorylation-regulated kinase 2 (Homo sapiens); settings: at 1 µM
# [18] = target: Glycogen synthase kinase-3 alpha (Homo sapiens) (UniProt P49840); settings: at 0.1 µM
# [19] = target: Glycogen synthase kinase-3 alpha (Homo sapiens) (UniProt P49840); settings: at 1 µM
# [20] = target: Glycogen synthase kinase-3 beta (Homo sapiens) (UniProt P49841); settings: at 0.1 µM;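 also: values are mean percent inhibition of GSK3B activity, from the GSK Published Kinase Inhibitor Set (PKIS) screening dataset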
# Glycogen synthase kinase-3 beta (Homo sapiens), sequence (P49841 whole entry, looked up): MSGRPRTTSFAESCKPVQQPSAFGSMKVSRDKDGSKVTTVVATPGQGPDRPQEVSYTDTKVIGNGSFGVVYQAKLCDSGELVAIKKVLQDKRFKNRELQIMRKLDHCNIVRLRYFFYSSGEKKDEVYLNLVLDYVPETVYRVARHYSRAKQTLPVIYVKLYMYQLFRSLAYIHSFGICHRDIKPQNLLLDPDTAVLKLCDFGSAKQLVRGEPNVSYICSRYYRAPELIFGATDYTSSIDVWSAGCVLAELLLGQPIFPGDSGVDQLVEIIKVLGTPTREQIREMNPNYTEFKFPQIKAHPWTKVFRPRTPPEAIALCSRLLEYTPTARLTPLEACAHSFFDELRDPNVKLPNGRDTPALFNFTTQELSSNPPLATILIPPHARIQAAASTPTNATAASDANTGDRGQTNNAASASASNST
# CDK3/Cyclin E (Homo sapiens), sequence (P24864 whole entry, looked up): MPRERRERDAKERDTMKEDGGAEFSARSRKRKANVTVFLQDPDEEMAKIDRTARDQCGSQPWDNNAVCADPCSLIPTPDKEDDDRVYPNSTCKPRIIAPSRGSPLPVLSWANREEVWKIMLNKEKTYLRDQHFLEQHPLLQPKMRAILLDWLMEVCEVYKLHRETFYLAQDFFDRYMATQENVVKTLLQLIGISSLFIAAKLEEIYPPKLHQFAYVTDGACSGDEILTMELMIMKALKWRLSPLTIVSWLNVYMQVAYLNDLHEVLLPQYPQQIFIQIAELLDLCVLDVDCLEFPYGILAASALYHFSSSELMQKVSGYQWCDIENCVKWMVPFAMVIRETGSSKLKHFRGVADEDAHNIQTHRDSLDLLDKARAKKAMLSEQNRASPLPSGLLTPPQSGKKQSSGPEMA
# CDK3/Cyclin E (Homo sapiens), sequence (Q00526 whole entry, looked up): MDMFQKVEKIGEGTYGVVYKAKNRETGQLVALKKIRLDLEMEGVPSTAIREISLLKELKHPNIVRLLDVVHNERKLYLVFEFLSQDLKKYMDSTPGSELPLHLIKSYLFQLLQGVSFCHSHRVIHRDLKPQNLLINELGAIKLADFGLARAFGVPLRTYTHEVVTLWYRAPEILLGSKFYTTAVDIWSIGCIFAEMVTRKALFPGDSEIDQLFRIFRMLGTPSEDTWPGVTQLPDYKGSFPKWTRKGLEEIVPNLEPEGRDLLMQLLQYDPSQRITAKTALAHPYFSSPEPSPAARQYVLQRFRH
# Cyclin-dependent kinase 6 (Homo sapiens), sequence (Q00534 whole entry): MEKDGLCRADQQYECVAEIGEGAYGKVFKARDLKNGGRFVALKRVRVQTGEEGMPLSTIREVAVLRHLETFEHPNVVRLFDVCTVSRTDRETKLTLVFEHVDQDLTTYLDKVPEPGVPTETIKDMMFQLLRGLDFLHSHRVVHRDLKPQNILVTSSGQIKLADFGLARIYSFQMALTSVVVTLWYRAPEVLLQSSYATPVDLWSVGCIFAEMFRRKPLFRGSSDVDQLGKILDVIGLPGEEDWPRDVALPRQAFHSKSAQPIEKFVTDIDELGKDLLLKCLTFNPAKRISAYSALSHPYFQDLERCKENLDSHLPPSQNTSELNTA
# Cyclin-dependent kinase 4 (Homo sapiens), sequence (P11802 whole entry): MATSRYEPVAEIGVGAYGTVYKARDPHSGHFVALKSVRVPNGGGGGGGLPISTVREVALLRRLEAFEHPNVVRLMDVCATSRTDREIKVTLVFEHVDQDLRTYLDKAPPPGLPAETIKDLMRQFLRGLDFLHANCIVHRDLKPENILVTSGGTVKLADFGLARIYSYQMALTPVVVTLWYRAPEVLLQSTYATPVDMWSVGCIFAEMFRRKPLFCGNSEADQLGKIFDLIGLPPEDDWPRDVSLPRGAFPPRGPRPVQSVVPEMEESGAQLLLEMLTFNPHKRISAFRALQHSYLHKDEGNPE
# Cyclin-dependent kinase 5 (Homo sapiens), sequence (Q00535 whole entry, looked up): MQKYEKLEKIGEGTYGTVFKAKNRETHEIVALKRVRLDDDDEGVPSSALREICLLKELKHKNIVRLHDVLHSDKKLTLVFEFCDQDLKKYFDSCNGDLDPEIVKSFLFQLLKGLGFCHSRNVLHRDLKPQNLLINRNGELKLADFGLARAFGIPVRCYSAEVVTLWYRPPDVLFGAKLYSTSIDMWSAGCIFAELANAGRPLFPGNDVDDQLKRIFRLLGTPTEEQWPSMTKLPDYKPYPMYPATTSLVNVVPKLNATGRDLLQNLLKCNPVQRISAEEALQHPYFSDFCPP
# Dual specificity tyrosine-phosphorylation-regulated kinase 1B (Homo sapiens), sequence (Q9Y463 whole entry, looked up): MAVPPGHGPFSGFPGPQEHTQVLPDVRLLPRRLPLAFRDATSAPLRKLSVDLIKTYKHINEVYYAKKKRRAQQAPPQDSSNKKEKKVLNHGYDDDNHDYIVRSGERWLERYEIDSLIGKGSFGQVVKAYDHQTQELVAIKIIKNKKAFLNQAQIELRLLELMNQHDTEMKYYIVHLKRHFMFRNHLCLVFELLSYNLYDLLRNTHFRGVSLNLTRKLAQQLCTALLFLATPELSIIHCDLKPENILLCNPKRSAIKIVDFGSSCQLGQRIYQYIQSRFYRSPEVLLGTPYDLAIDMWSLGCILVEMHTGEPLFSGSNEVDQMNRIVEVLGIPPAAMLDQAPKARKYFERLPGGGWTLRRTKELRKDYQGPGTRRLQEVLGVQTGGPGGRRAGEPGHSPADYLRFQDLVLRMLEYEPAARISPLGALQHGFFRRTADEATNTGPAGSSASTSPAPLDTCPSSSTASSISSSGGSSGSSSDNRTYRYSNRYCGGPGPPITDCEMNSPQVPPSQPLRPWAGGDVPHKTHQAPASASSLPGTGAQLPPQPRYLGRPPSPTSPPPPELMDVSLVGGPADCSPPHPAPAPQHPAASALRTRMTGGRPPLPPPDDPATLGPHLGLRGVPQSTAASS
# Dual specificity protein kinase CLK2 (Homo sapiens), sequence (P49760 whole entry, looked up): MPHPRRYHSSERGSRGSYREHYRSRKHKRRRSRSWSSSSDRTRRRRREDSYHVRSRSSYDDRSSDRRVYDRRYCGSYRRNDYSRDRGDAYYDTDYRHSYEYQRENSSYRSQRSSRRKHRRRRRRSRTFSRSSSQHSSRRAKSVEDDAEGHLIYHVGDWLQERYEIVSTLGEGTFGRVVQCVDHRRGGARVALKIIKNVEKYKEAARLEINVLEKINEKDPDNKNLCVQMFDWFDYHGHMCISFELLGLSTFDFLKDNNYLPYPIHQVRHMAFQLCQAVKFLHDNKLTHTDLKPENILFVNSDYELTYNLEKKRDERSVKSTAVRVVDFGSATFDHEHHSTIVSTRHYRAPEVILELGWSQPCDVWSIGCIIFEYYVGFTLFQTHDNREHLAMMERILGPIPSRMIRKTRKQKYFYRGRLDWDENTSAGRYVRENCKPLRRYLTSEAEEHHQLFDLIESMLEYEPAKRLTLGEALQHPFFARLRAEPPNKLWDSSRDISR
# Glycogen synthase kinase-3 alpha (Homo sapiens), sequence (P49840 2-483 limits assumed): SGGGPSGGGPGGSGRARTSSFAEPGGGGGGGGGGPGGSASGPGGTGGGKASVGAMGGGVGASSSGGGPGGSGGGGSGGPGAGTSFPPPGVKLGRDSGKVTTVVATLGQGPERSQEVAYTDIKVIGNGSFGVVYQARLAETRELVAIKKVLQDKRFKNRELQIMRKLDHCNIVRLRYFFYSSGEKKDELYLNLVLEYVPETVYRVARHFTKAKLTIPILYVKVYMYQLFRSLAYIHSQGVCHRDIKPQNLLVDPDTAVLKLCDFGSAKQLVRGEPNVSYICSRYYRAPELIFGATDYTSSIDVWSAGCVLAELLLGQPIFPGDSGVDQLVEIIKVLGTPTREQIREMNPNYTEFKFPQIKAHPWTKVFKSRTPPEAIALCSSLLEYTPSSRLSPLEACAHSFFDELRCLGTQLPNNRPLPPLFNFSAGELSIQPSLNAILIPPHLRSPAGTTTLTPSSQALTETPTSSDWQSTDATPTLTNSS
# Dual specificity protein kinase CLK3 (Homo sapiens), sequence (P49761 whole entry, looked up): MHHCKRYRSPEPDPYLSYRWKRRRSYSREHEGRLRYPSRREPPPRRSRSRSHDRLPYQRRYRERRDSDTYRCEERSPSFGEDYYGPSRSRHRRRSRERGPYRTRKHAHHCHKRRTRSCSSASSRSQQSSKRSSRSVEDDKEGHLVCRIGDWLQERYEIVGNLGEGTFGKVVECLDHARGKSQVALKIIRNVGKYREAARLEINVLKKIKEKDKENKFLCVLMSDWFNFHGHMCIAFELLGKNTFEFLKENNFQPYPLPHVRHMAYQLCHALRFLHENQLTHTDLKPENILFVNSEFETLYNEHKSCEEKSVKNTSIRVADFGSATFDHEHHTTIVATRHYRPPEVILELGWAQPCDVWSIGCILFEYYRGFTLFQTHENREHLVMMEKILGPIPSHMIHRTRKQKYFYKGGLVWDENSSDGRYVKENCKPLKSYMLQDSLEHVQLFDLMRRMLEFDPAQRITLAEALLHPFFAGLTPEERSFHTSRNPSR
Compound,inhibition [1] [%],inhibition [2] [%],inhibition [3] [%],inhibition [4] [%],inhibition [5] [%],inhibition [6] [%],inhibition [7] [%],inhibition [8] [%],inhibition [9] [%],inhibition [10] [%],inhibition [11] [%],inhibition [12] [%],inhibition [13] [%],inhibition [14] [%],inhibition [15] [%],inhibition [16] [%],inhibition [17] [%],inhibition [18] [%],inhibition [19] [%],inhibition [20] [%]
Cc1ccc(NC(=O)c2ccnc(N3CCCC3)c2)cc1-c1ccc(C(=O)NCC2CC2)cc1,-0.38,0.83,4.63,2.54,3.21,-7.97,-0.52,3.05,1.8,-1.85,-1.68,0.13,4,-2.86,-0.97,2.77,3.11,1.33,5.65,0.07
O=C1NC(=O)C(c2ccc(Cl)cc2)=C1Nc1ccc(Cl)c(C(=O)O)c1,1.13,0.08,-0.02,0.36,1.75,4.89,5.18,-0.15,1.55,1.39,4.58,3.92,17.2,3.26,8.51,-2.12,-1.19,21.4,72.1,
[O-][S+]1CCN(Cc2ccc(-c3ccc4ncnc(Nc5ccc(OCc6ccccc6)c(F)c5)c4c3)o2)CC1,-0.37,1.78,2.34,0.47,0.42,-2.8,-0.74,1.05,0.69,0.9,11.2,2.61,2.98,1.09,1.08,1.63,3.4,0.27,2.88,-0.3
COc1cc2c(cc1Nc1nc(N3CCc4ccccc43)c3cc[nH]c3n1)N(C(=O)CN(C)C)CC2,1.66,2.1,3.3,0.44,0.4,0.95,1.09,7.85,44.4,0.14,2.24,0.78,3.98,0.64,2.3,2.22,2.02,0.35,1.16,0.15
COC(=O)Nc1nc2cc(Oc3cccc(NC(=O)Nc4cc(C(F)(F)F)ccc4F)c3)ccc2[nH]1,-1.48,1.83,2.11,0.65,1.39,-5.71,1.18,-0.8,1.04,-0.93,0.16,-0.01,2.54,-0.21,1.68,-0.32,-0.02,1.75,7.54,0.73
COc1ccc(COc2ccc(Cc3cnc(N)nc3N)cc2OC)cc1,1.92,1.7,3.6,2.15,2.03,1.93,3.33,2.03,1.66,-0.25,-0.53,1.44,0.52,4,2.57,-0.01,0.42,1.37,0.34,0.96
CCN1CCC(CC(=O)Nc2n[nH]c3nc(-c4cccs4)c(Br)cc23)CC1,9.52,5.84,37,0.96,2.52,30.9,70.8,-1.44,2.75,0.48,4.44,4.33,20.6,4.83,22.3,-0.64,14,46.6,78.3,26.6
CN1CCC(C(=O)Nc2n[nH]c3nnc(-c4ccccc4)cc23)CC1,5.97,8.86,29.4,1.11,3.61,7.11,21.4,1.34,2.3,1.91,2.52,7.11,33.9,7.12,31.9,4.83,9.37,79.5,85.7,
Cc1cccc(-c2n[nH]cc2-c2ccc3ncccc3n2)n1,-2.25,-0.55,2.39,-0.23,0.38,-3.86,0.55,-0.31,3.44,0.37,-3.14,1.27,6.72,-0.18,4.09,0.1,4.03,0.39,1.15,-0.14
COc1cccc(-n2ncc3c(N/N=C/c4cccc(F)c4)ncnc32)c1,5.59,0.03,22.1,3.4,34.2,-5.64,17.1,2.25,1.15,-2.19,-0.14,2.01,25.9,-1.44,14.9,4.29,16.8,54.5,75.2,44.7
Nc1nc(-c2ccc3c(c2)C(=Cc2cc(Br)c(O)c(Br)c2)C(=O)N3)cs1,-0.65,-0.86,2.39,1.35,2.98,-5,-0.79,1.02,2.39,0.15,2.88,1.71,4.89,1.38,3.44,-2.46,-0.96,0.62,4.94,0.83
CCCN1CCC(Oc2cc(Nc3nc(Nc4cccc(F)c4C(N)=O)c4cc[nH]c4n3)c(OC)cc2Cl)CC1,1.54,0.37,3.08,0.2,0.45,0.9,2.04,9.9,49.3,0.11,1.7,2.64,25.9,3.49,27.1,-0.2,0.67,3.45,9.53,3.22
O=C1NC(=O)C(c2ccccc2Cl)=C1Nc1cccc(O)c1,19.4,7.12,25.4,4.62,26.6,7.16,28.7,4.29,36.9,2.2,21.8,8.06,38.5,2.78,15.2,3.09,2.96,,,
Fc1cccc(COc2ccc(Nc3ncnc4cc(-c5ccc[nH]5)sc34)cc2Cl)c1,-1.23,-1.38,1.79,-2.8,-0.09,-9.87,-4.56,0.06,-0.33,-2.46,-1.03,-2.81,-0.45,-3.77,-3.25,1.57,1.07,-2.13,2.99,-2.64
